Among the data in PubChem BioAssay AID504652 (National Center for Advancing Translational Sciences (NCATS), 2011) are activity change, negative = inhibition values, retold here.

In all, about 360,000 compounds went through this assay and about 11,000 (3.1%) were called active. The list comes from a sample in which actives are over-represented; it also holds similar structures and randomly drawn compounds. Unmarked numbers belong to inactive results. No stated cut-off is given here; in the data, active means activity change below about -30%; inactive means the rest.
On the % scale 0 is the no-effect control and ±100 the full control effect.

D(1A) dopamine receptor (Homo sapiens), sequence (P21728 whole entry, looked up): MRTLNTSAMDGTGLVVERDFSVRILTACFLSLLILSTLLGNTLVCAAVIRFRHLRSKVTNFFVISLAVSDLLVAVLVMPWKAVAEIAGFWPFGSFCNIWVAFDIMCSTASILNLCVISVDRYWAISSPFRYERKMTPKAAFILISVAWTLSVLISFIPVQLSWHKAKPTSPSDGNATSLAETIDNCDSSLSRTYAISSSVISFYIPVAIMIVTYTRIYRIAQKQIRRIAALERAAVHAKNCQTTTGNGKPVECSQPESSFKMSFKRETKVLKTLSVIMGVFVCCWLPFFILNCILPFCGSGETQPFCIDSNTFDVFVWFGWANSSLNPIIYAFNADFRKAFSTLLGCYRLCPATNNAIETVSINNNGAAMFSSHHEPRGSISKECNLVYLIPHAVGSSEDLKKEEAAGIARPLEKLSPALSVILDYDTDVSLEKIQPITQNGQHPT

This test concerns the target D(1A) dopamine receptor (Homo sapiens) (UniProt P21728). The experiment in a line: Antagonist of Human D 1 Dopamine Receptor: qHTS. Conditions: HEK293 TREx D1 cells, calcium flux, dopamine EC80; at 10 µM; hits give low values. An outline of the steps: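 Inducible Hek293 Trex D1 cells (tetracycline, overnight, 30 C). Calcium dye 30–90 min RT. Antagonist mode: EC80 dopamine added after 180 s compound read.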
As for `COC(=O)c1ccccc1NC(=O)Cn1c(=O)n(-c2cccc(C(F)(F)F)c2)c(=O)c2c(C)c(C)sc21`, the activity change, negative = inhibition is 0.199%. For the molecule `Cn1c(C(=O)N2CCC(C(=O)N3CCN(c4ccccc4)CC3)CC2)cc2sccc21`, the activity change, negative = inhibition was -14.6%. As for `CCC(=O)Nc1ccc(S(=O)(=O)NCC2CCCO2)cc1` (stereo not drawn), the activity change, negative = inhibition was -9.18%. With `O=C(CSc1nnc(Nc2ccccc2)s1)Nc1cccnc1Cl` the figure was -65.7% (active); with `O=S(=O)(Nc1ccc2nc(-c3cccc(Cl)c3)oc2c1)c1ccccc1`, 2.59%.

On to `CCCCN(C)c1nnc(NC(=O)Nc2ccc(Br)c(C)c2)s1`, for which the activity change, negative = inhibition is 13.7%. Regarding `O=C(Nc1cccc2cccnc12)C(F)(F)F`, the activity change, negative = inhibition is 5.04%.

With `COc1cccc(CNC(=O)Cc2csc3nc(-c4ccccc4)cn23)c1`, the activity change, negative = inhibition was 8.74%. In the case of `CCN1CCN(CCCNC(=O)c2ccc3c(c2)sc2nc(-c4ccc(OC)cc4)cn23)CC1` it was -14.6%; in that of `Cc1cc2c(cc1S(=O)(=O)CCC(=O)Nc1ccc(OC(F)(F)F)cc1)OCC(=O)N2`, -0.986%; in that of `O=C(NC1(C(F)(F)F)N=C(c2ccccc2)N(C2CCCCC2)C1=O)c1ccccc1F` (stereo not drawn), -5.87%.

With `Cc1ccc(NC(=S)NCc2ccccc2Cl)c(C)c1`, the activity change, negative = inhibition was -39.4% (active). In the case of `Cc1nc2nc(NCc3cccc(Br)c3)[nH]n2c(=O)c1Cc1ccccc1` it was -2.6%. With `CCn1c(C)c(C)c2cc(C(=O)NCCc3cc(OC)ccc3OC)ccc21` the figure was 13.1%; with `Cc1cccc(NC(=O)c2cc3c(C)nn(-c4ccccc4)c3s2)c1`, 1.08%.

On to `CN1CCN(C(=O)/C(=C\c2cccs2)NC(=O)c2cccs2)CC1`, for which the activity change, negative = inhibition is -40.4% (active).

For the molecule `Cc1cc(C(=O)NC2CCN(Cc3ccccc3)CC2)n[nH]1`, the activity change, negative = inhibition was -5.73%. In the case of `O=C(NCc1ccco1)c1ccc(NS(=O)(=O)c2cccc([N+](=O)[O-])c2)cc1` it was -51.9% (active). Consider `CCc1nc(-c2cc(S(=O)(=O)N3CCN(c4ccc(OC)cc4)CC3)ccc2OC)no1`, for which the activity change, negative = inhibition was -58.8% (active). On to `Nc1ncc(S(=O)(=O)Nc2ccc(OC(F)(F)F)cc2)cn1`, for which the activity change, negative = inhibition is 18%. Consider `O=C(C1CC1)N1CCc2cc(Br)cc(S(=O)(=O)N3CCN(c4ccccc4F)CC3)c21`, for which the activity change, negative = inhibition was -2.36%.

With `CC(C)CC(=O)NCC(c1ccc2c(c1)OCO2)N1CCN(c2ccc(F)cc2)CC1` (stereo not drawn), the activity change, negative = inhibition is 19.3%. As to `CCc1ccc(C(=O)COC(=O)c2ccco2)cc1`, the activity change, negative = inhibition is 3.84%. With `Cc1ccc(NC(=O)c2cn3c4c(ccc(Cl)c4c2=O)OC(C)C3)cc1C` (stereo not drawn) the figure was -1.66%; with `CCN(CC)CCNC(=O)c1cc2c(=O)oc3ccc(C)cc3c2s1`, 4.45%; with `Cc1ccc(NC(=O)CSc2nc3c(c(=O)[nH]2)CN(Cc2ccc4c(c2)OCO4)CC3)cc1C`, 11.3%. As to `CCCc1cc(C(=O)Nc2ccc(Cl)cn2)cs1`, the activity change, negative = inhibition was 11%.

Regarding `Cc1ccc(C2CCN(C(=O)c3cnn(-c4ccccc4Cl)c3C3CCN(C(=O)OC(C)(C)C)CC3)C2)cc1` (stereo not drawn), the activity change, negative = inhibition is 6.31%.

Regarding `Cc1ccc(N2CCN(S(=O)(=O)N(C)C)CC2)cc1Cl`, the activity change, negative = inhibition was -16.4%. In the case of `CCC(=O)N1CCc2cc(S(=O)(=O)NC(C(=O)N3CCc4ccccc4C3)C(C)C)ccc21` (stereo not drawn) it was -32.3% (active); in that of `CCCOc1ccc(C2=CSC3=NCCN23)cc1Cl`, 3.06%; in that of `CC(C)C(=O)Nc1nc2c(s1)CC(C(C)(C)C)CC2` (stereo not drawn), 7.11%. With `COC(=O)c1sc(-c2ccc(C(C)(C)C)cc2)cc1NC(=O)/C=C/C(=O)O`, the activity change, negative = inhibition is -37% (active). In the case of `C=C(Cl)COC(=O)C1C2C=CC(C2)C1C(=O)O` (stereo not drawn) it was 6.01%. With `Cc1ccc(C)c(Cn2c(C(=O)O)c(CNCc3cccs3)c3ccccc32)c1` the figure was 57.2%; with `Cc1cccc(N2CCN(C(=O)c3cnc(N4CCCC4)nc3C)CC2)c1C`, 10%.

Turning to `Cc1cccc2c1-c1sc(C(=O)Nc3ccc(F)cc3F)cc1CO2`, the activity change, negative = inhibition is -14.5%. For the molecule `Cc1ccccc1OCC(=O)Nc1c(C(=O)Nc2ccccc2F)oc2ccccc12`, the activity change, negative = inhibition was -7.86%.

For the molecule `Cc1cccc(-n2ncc(C(=O)N3CCc4ccccc4C3)c2C2CCN(C(=O)OC(C)(C)C)CC2)c1`, the activity change, negative = inhibition is 7.17%.

With `CCCCN(C)S(=O)(=O)c1ccc(C(=O)Nc2sc3c(c2C(N)=O)CC(C)(C)NC3(C)C)cc1`, the activity change, negative = inhibition was 18.5%. With `Cc1ccc2oc3c(c(=O)c2c1)C(c1ccc(O)cc1)N(Cc1ccc2c(c1)OCO2)C3=O` (stereo not drawn) the figure was 0.447%; with `O=C(Nc1ccc([N+](=O)[O-])cc1)C1CC12CCC2` (stereo not drawn), -56.8% (active). With `COc1ccc(CNC(=O)c2cc3c(=O)[nH]c4ccc(C)cc4c3s2)c(OC)c1` the figure was 1.68%; with `O=C(CSc1ncn[nH]1)Nc1nc(-c2cccc([N+](=O)[O-])c2)cs1`, -1.2%.

Regarding `S=c1[nH]nc(NCCc2ccccc2)s1`, the activity change, negative = inhibition is 0.618%. In the case of `COc1ccc(Nc2ncc(C(=O)Nc3cc(C)ccc3OC)c3ccccc23)cc1` it was -5.45%. With `CCOc1ccccc1OCCCNCc1ccccc1` the figure was -23.9%.

As to `O=C(CSc1nc2ccccc2c(=O)n1CCCO)NC1CC1`, the activity change, negative = inhibition is 8.77%. With `O=C(COc1ccc(Cl)cc1)NCc1nnc(SCC(=O)NCC2CCCO2)o1` (stereo not drawn) the figure was -31.2% (active); with `Cc1ccccc1C(=O)OC1OC(=O)C(Cl)=C1Nc1ccccc1` (stereo not drawn), -22.8%; with `Cc1ccc(CSc2nc3cccnc3n2Cc2ccc(C(=O)NC3CC3)cc2)cc1`, -0.852%. With `CC1=C(C(=O)OCC2CCCCC2)C(c2c(F)cccc2Cl)CC(=O)N1` (stereo not drawn) the figure was -8.23%; with `Cc1ccc(Cl)c(OCC(=O)N(C)CC(=O)Nc2ccc(N3CCOCC3)cc2)c1`, -14.5%; with `CCOC(=O)c1cccc(NS(=O)(=O)c2c(C(=O)N3CCCCCC3)c(C)n(C)c2C)c1`, 14.9%. For the molecule `O=C(Nc1ccc(S(=O)(=O)N2CCC(c3nc4ccccc4s3)CC2)cc1)c1ccccc1F`, the activity change, negative = inhibition is 11%. With `COc1ccc(NC(=O)c2cc3cc(C)ccc3n2C)cc1` the figure was 7.2%.

As to `COC(=O)C1=C(C(=O)OC)[C@@H]2N(C)c3ccccc3[C@@]23C[C@@H](C(=O)OC)N(C(C)=O)C3=N1`, the activity change, negative = inhibition was -45.5% (active).

For the molecule `CCc1cc2c(cc3c(=O)n(CC(=O)N4CCN(c5cc(Cl)ccc5C)CC4)nc(CC)n32)s1`, the activity change, negative = inhibition was -29.5%. With `CCCCn1c(=N)c(S(=O)(=O)c2ccccc2)cc2c(=O)n3cccc(C)c3nc21` the figure was 1.3%; with `O=C(Nc1ccccc1)c1nnsc1S(=O)(=O)c1ccc(Cl)cc1`, -31.4% (active); with `CCOC(=O)c1cccc(NC(=O)Cn2cnc3nc4c(cc3c2=O)CCCC4)c1`, 17.9%. Regarding `Nc1cccc(-c2cc(-c3ccccc3)nc(-c3cccc(N)c3)n2)c1`, the activity change, negative = inhibition is -35% (active).

Turning to `CC1=NN(C(=O)CCc2ccccc2O)C(O)(C(F)(F)F)C1` (stereo not drawn), the activity change, negative = inhibition is 12.3%.

On to `CCOc1ccc(CCNC(=O)CN(c2ccc(C)cc2)S(=O)(=O)N(C)C)cc1OCC`, for which the activity change, negative = inhibition was 6.83%. Regarding `O=C(Nc1ccc2nc(SCC(=O)N3CCCc4ccccc43)sc2c1)c1ccc(F)cc1`, the activity change, negative = inhibition is -9.64%. With `COC(=O)[C@H](Cc1ccccc1)NC(=O)Nc1ccc(S(N)(=O)=O)cc1` the figure was -6.59%.

For the molecule `CCOC(=O)c1ccccc1NC(=O)CCc1c(C)nc2c(c1C)c(=O)n(C)c(=O)n2C`, the activity change, negative = inhibition was 4.81%. With `CCc1cc2c(cc3c(=O)n(CC(=O)N4CCN(c5cc(Cl)ccc5C)CC4)ncn32)s1` the figure was 5.41%.

Consider `Cc1ccc(NC(=O)Cn2nnc3sc4c(c3c2=O)CCC(C)C4)cc1` (stereo not drawn), for which the activity change, negative = inhibition is -17.2%. Regarding `CNc1ccc(-c2nc(-c3ccco3)no2)cc1[N+](=O)[O-]`, the activity change, negative = inhibition is -31.8% (active).

In the case of `CCCOc1cccc(C(=O)Nc2cccc(NC(=O)c3ccc(C(C)(C)C)cc3)c2)c1`, the activity change, negative = inhibition is -1.05%.

Take `CC1CN(CCCOc2ccccc2-c2ccccc2)CC(C)O1` (stereo not drawn): the activity change, negative = inhibition is 13.9%.

Turning to `O=C1CN(C(=O)Nc2ccccc2C(F)(F)F)C(c2ccccc2)c2c(sc3c2CCCC3)N1` (stereo not drawn), the activity change, negative = inhibition is -10.2%.

As for `Cc1ccc2[nH]cc(CCNC(=O)C3CCCCC3)c2c1`, the activity change, negative = inhibition was -23.8%.

Consider `CCC(=O)N1CCc2cc(CNC(=O)Nc3ccccc3Cl)ccc21`, for which the activity change, negative = inhibition is 8.55%. In the case of `O=C(CN1C(=O)NC2(CCCC2)C1=O)OCCOc1ccc(F)cc1` it was -6.87%; in that of `Cc1cccc(NC(=O)CN(c2ccc(C(C)C)cc2)S(=O)(=O)c2c(C)nn(C)c2C)c1C`, -5.46%; in that of `C=CCOc1ccc(Cl)cc1CNCCCN1CCOCC1`, -32.4% (active). In the case of `COC(=O)CC1=NN(c2nc(C)cc(C)n2)C(=O)C1` it was 3.03%. Consider `COc1ccc(C(=O)C2CCCN(C(=O)c3cnsn3)C2)c(C)c1` (stereo not drawn), for which the activity change, negative = inhibition was 22.1%. In the case of `CCOC(=O)C1CCCN(C(=O)c2cncc(Br)c2)C1` (stereo not drawn) it was -9.23%.

On to `CCn1cc(CN2CCC(C(=O)Nc3cccc(-c4cccc(Cl)c4)c3)CC2)cn1`, for which the activity change, negative = inhibition is -38.6% (active).

On to `CCCCC(CCC(=O)Nc1ccc(C(=O)OCC)cc1)C(=O)O` (stereo not drawn), for which the activity change, negative = inhibition is -5.38%. With `Cc1ccc(Cl)cc1NC(=S)N(CCN(C)C)Cc1cccs1` the figure was -0.901%; with `COc1ccc(C(=O)NCCc2ccc(S(N)(=O)=O)cc2)cc1OC`, -31% (active). In the case of `O=C(Nc1ccc(Br)cc1)c1cc2nc(-c3ccccc3)cc(-c3ccccc3)n2n1` it was -10.1%; in that of `COc1ccc(OC)c(S(=O)(=O)Nc2c(C)nn(C)c2C)c1`, 2.31%. Regarding `Cc1cccc(NC(c2cccc(F)c2)c2ccc3ccc(C)nc3c2O)n1` (stereo not drawn), the activity change, negative = inhibition was -16.7%.
